# PubChem BioAssay (Tox21)
# Unmarked numbers belong to inactive results. Calls follow the shape of the full dose curve. Results filed as inconclusive are left out.
# Target: Acetylcholinesterase (Homo sapiens) (UniProt P22303)
# Experiment: Acetylcholinesterase (AChE) small molecule antagonists: colormetric cell-based qHTS assay (AID 1347395); also: nearly all actives have a fitted effect of over 30% in size
# Settings: SH-SY5Y cells AChE activity, colorimetric (Ellman); series mostly up to 115 µM; activity, negative = inhibition: at the top concentration
# Summary of the method: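 Endogenous AChE of human neuroblastoma SH-SY5Y cells was measured with an Ellman-type DTNB/acetylthiocholine mix. Compound pretreatment lasted 30 min at 37 C; substrate reaction ran 90 min at 37 C.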
# % is scaled to controls: 0 for no effect and ±100 for the full control effect.
# Acetylcholinesterase (Homo sapiens), sequence (P22303 whole entry, looked up): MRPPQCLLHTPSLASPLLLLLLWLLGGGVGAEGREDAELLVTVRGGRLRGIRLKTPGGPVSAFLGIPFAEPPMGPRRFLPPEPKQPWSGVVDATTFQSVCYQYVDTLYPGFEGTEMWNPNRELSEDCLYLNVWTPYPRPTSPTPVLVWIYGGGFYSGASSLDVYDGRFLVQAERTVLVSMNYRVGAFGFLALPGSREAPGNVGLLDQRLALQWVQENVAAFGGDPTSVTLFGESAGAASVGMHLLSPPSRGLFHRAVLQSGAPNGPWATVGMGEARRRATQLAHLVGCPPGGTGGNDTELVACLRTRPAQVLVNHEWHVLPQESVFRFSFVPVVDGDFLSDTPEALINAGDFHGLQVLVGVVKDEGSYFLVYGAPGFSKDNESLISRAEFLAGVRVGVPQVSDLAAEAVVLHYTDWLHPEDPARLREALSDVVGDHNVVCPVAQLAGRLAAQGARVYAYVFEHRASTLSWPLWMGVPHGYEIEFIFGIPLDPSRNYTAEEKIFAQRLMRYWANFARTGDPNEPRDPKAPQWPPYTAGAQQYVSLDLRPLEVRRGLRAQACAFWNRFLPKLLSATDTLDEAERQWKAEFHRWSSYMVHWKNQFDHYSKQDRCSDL
row,SMILES,"activity, negative = inhibition"
1,C=CC(C)=CCC=C(C)C,1.89%
2,O=C1OC(OC(=O)c2cccnc2Nc2cccc(C(F)(F)F)c2)c2ccccc21 (configuration not stated),3.37% [at 52.9 µM]
3,C=CC(=O)O[C@H]1C[C@@H]2CC[C@@]1(C)C2(C)C,0.41%
4,OCCC(F)(F)C(F)(F)C(F)(F)C(F)(F)C(F)(F)C(F)(F)F,1.49%
5,CO/N=C(\C(=O)N[C@@H]1C(=O)N2C(C(=O)O)=C(CSc3nc(=O)c(O)nn3C)CS[C@H]12)c1csc(N)n1,-1.85% [at 52.9 µM]
6,OCCc1ccncc1,-0.316%
7,CC(C)(O)c1ccccc1,0.354%
8,COc1cc(OC)cc(OC)c1,-1.18% [at 52.9 µM]
9,CC(C)(C)c1ccc(OCC2CO2)cc1 (configuration not stated),-0.145%
10,CC(=O)C=O,-6%
11,CC1CCC(C(C)(C)O)CC1 (configuration not stated),0.649%
12,Cc1ccc(Cl)cc1Cl,-1.55%
13,CCCC(=O)O[C@]1(C(=O)COC(=O)CC)CC[C@H]2[C@@H]3CCC4=CC(=O)CC[C@]4(C)[C@H]3[C@@H](O)C[C@@]21C,0.0881% [at 23.6 µM]
14,C1COC1,1.43%
15,CCCCCCOc1ccccc1C(N)=O,-0.0717% [at 52.9 µM]
16,CCCCC/C=C\CCC=O,-2.68%
17,COCc1ccc(COC)cc1,0.841%
18,CC/C=C\CCOC(=O)C(C)C,-0.404%
19,OCCN1CCOCC1,3.13%
20,CN(C)CCCO[C@@H]1[C@H]2OC(C)(C)O[C@H]2O[C@@H]1C(O)CO (some centres not stated),0.528% [at 52.9 µM]

row,SMILES,"activity, negative = inhibition"
1,CC(=O)OCCC(C)CC(C)(C)C (configuration not stated),-6.53%
2,CCOc1ccccc1N,0.566%
3,CCCO,4.27%
4,Cc1ccccc1S,3.75% [at 52.9 µM]
5,O=C1OC(=O)C2C3C=CC(C3)C12 (configuration not stated),-7.36%
6,CC(=O)CC(N)=O,1.31%
7,CC(=O)C(C)=O,5.47%
8,O=Cc1ccc(F)c(Br)c1,5.47%
9,CC(C)=CCCC(C)C=O (configuration not stated),-2.06%
10,CC1=C(/C=C/C(C)=C/C=C/C(C)=C\C(=O)O)C(C)(C)CCC1,-9.32%
11,CC[C@H](NC(=O)c1cc(F)ccc1NS(=O)(=O)c1cccc2cccnc12)c1ccccc1,0.186%
12,C=C(C)C(=O)OC,-0.152%
13,Clc1ccc2n[nH]nc2c1,0.374%
14,O=C(O)c1cccc(Cl)n1,1.82%
15,CCC1(C)C(=O)N(Cl)C(=O)N1Cl (configuration not stated),-1.35%
16,CCN(CC)C(=O)Nc1ccc(OCC(O)CNC(C)(C)C)c(C(C)=O)c1 (configuration not stated),-9.35% [at 52.9 µM]
17,COCc1nnc(-c2ccc[n+]([O-])c2)n1-c1c(Cl)c(Cl)cc2[nH]c(=O)c(=O)[nH]c12,0.186%
18,CC(C)[C@H]1CC[C@H](C)C[C@@H]1O,0.716%
19,O=C(O)CO,3.66%

# Target: Acetylcholinesterase (Homo sapiens) (UniProt P22303)
# Experiment: Acetylcholinesterase (AChE) small molecule antagonists: enzyme-based qHTS assay (AID 1347397); also: nearly all actives have a fitted effect of over 55% in size
# Settings: Potency: AChE enzyme activity inhibition; outcome: AChE enzyme activity inhibition; series mostly up to 115 µM; activity change, negative = inhibition: at the top concentration
# Summary of the method: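 Human recombinant acetylcholinesterase; substrate acetylthiocholine; thiocholine quantified with DTNB (colorimetric). Compound preincubation 30 min RT; reaction 10 min RT.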
row,SMILES,"activity change, negative = inhibition"
1,C=CC(C)=CCC=C(C)C,0.71%
2,O=C1OC(OC(=O)c2cccnc2Nc2cccc(C(F)(F)F)c2)c2ccccc21 (configuration not stated),0.27% [at 53 µM]
3,C=CC(=O)O[C@H]1C[C@@H]2CC[C@@]1(C)C2(C)C,0.545%
4,OCCC(F)(F)C(F)(F)C(F)(F)C(F)(F)C(F)(F)C(F)(F)F,-0.264%
5,CO/N=C(\C(=O)N[C@@H]1C(=O)N2C(C(=O)O)=C(CSc3nc(=O)c(O)nn3C)CS[C@H]12)c1csc(N)n1,0.621% [at 53 µM]
6,OCCc1ccncc1,-2.47%
7,CC(C)(O)c1ccccc1,-1.64%
8,COc1cc(OC)cc(OC)c1,0.416% [at 53 µM]
9,CC(C)(C)c1ccc(OCC2CO2)cc1 (configuration not stated),-0.137%
10,CC(=O)C=O,1.36%
11,CC1CCC(C(C)(C)O)CC1 (configuration not stated),-0.517%
12,Cc1ccc(Cl)cc1Cl,1.01%
13,CCCC(=O)O[C@]1(C(=O)COC(=O)CC)CC[C@H]2[C@@H]3CCC4=CC(=O)CC[C@]4(C)[C@H]3[C@@H](O)C[C@@]21C,0.139% [at 23.6 µM]
14,C1COC1,-0.682%
15,CCCCCCOc1ccccc1C(N)=O,-0.265% [at 53 µM]
16,CCCCC/C=C\CCC=O,-1.66%
17,COCc1ccc(COC)cc1,-0.606%
18,CC/C=C\CCOC(=O)C(C)C,0.962%
19,OCCN1CCOCC1,2.57%
20,CN(C)CCCO[C@@H]1[C@H]2OC(C)(C)O[C@H]2O[C@@H]1C(O)CO (some centres not stated),1.53% [at 53 µM]

row,SMILES,"activity change, negative = inhibition"
1,CC(=O)OCCC(C)CC(C)(C)C (configuration not stated),0.129%
2,CCOc1ccccc1N,-0.534%
3,CCCO,0.774%
4,Cc1ccccc1S,-0.0719% [at 53 µM]
5,O=C1OC(=O)C2C3C=CC(C3)C12 (configuration not stated),0.527%
6,CC(=O)CC(N)=O,0.8%
7,CC(=O)C(C)=O,0.137%
8,O=Cc1ccc(F)c(Br)c1,-1.42%
9,CC(C)=CCCC(C)C=O (configuration not stated),0.723%
10,CC1=C(/C=C/C(C)=C/C=C/C(C)=C\C(=O)O)C(C)(C)CCC1,0.273%
11,CC[C@H](NC(=O)c1cc(F)ccc1NS(=O)(=O)c1cccc2cccnc12)c1ccccc1,-12.9%
12,C=C(C)C(=O)OC,0.0168%
13,Clc1ccc2n[nH]nc2c1,-2.2%
14,O=C(O)c1cccc(Cl)n1,4.29%
15,CCC1(C)C(=O)N(Cl)C(=O)N1Cl (configuration not stated),0.545%
16,CCN(CC)C(=O)Nc1ccc(OCC(O)CNC(C)(C)C)c(C(C)=O)c1 (configuration not stated),-2.88% [at 53 µM]
17,COCc1nnc(-c2ccc[n+]([O-])c2)n1-c1c(Cl)c(Cl)cc2[nH]c(=O)c(=O)[nH]c12,1.97%
18,CC(C)[C@H]1CC[C@H](C)C[C@@H]1O,-2.73%
19,O=C(O)CO,-0.3%

# Target: Acetylcholinesterase (Homo sapiens) (UniProt P22303)
# Experiment: Acetylcholinesterase (AChE) small molecule antagonists: fluorescence cell-based qHTS assay (AID 1347398); also: nearly all actives have a fitted effect of over 50% in size
# Settings: SH-SY5Y cells; Potency: AChE activity; outcome: AChE activity; series mostly up to 115 µM; activity change, negative = inhibition: at the top concentration
# Summary of the method: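 Thiocholine generated from acetylthiocholine by SH-SY5Y cell AChE is detected with Thiolite Green (Ex/Em 490/520 nm) after 40 min at room temperature, following 30 min compound pretreatment at 37 C.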
row,SMILES,"activity change, negative = inhibition"
1,C=CC(C)=CCC=C(C)C,-7.21%
2,O=C1OC(OC(=O)c2cccnc2Nc2cccc(C(F)(F)F)c2)c2ccccc21 (configuration not stated),14.3% [at 53.7 µM]
3,C=CC(=O)O[C@H]1C[C@@H]2CC[C@@]1(C)C2(C)C,-0.396%
4,OCCC(F)(F)C(F)(F)C(F)(F)C(F)(F)C(F)(F)C(F)(F)F,-0.252%
5,CO/N=C(\C(=O)N[C@@H]1C(=O)N2C(C(=O)O)=C(CSc3nc(=O)c(O)nn3C)CS[C@H]12)c1csc(N)n1,4.41% [at 53.7 µM]
6,OCCc1ccncc1,3.77%
7,CC(C)(O)c1ccccc1,1.29%
8,COc1cc(OC)cc(OC)c1,0.588% [at 53.7 µM]
9,CC(C)(C)c1ccc(OCC2CO2)cc1 (configuration not stated),-1.81%
10,CC(=O)C=O,-2.88%
11,CC1CCC(C(C)(C)O)CC1 (configuration not stated),2.47%
12,Cc1ccc(Cl)cc1Cl,5.23%
13,CCCC(=O)O[C@]1(C(=O)COC(=O)CC)CC[C@H]2[C@@H]3CCC4=CC(=O)CC[C@]4(C)[C@H]3[C@@H](O)C[C@@]21C,1.87% [at 23.8 µM]
14,C1COC1,6.44%
15,CCCCCCOc1ccccc1C(N)=O,3.1% [at 53.7 µM]
16,CCCCC/C=C\CCC=O,0.325%
17,COCc1ccc(COC)cc1,3.47%
18,CC/C=C\CCOC(=O)C(C)C,0.86%
19,OCCN1CCOCC1,0.788%
20,CN(C)CCCO[C@@H]1[C@H]2OC(C)(C)O[C@H]2O[C@@H]1C(O)CO (some centres not stated),-0.299% [at 53.7 µM]

row,SMILES,"activity change, negative = inhibition"
1,CC(=O)OCCC(C)CC(C)(C)C (configuration not stated),-1.18%
2,CCOc1ccccc1N,5.35%
3,CCCO,6.55%
4,Cc1ccccc1S,3.11% [at 53.7 µM]
5,O=C1OC(=O)C2C3C=CC(C3)C12 (configuration not stated),6.46%
6,CC(=O)CC(N)=O,6.13%
7,CC(=O)C(C)=O,0.823%
8,O=Cc1ccc(F)c(Br)c1,7.96%
9,CC(C)=CCCC(C)C=O (configuration not stated),-13.2%
10,CC1=C(/C=C/C(C)=C/C=C/C(C)=C\C(=O)O)C(C)(C)CCC1,-28.5%
11,CC[C@H](NC(=O)c1cc(F)ccc1NS(=O)(=O)c1cccc2cccnc12)c1ccccc1,-15%
12,C=C(C)C(=O)OC,0.734%
13,Clc1ccc2n[nH]nc2c1,-3.32%
14,O=C(O)c1cccc(Cl)n1,-0.109%
15,CCC1(C)C(=O)N(Cl)C(=O)N1Cl (configuration not stated),7.84%
16,CCN(CC)C(=O)Nc1ccc(OCC(O)CNC(C)(C)C)c(C(C)=O)c1 (configuration not stated),-15.4% [at 53.7 µM]
17,COCc1nnc(-c2ccc[n+]([O-])c2)n1-c1c(Cl)c(Cl)cc2[nH]c(=O)c(=O)[nH]c12,0.357%
18,CC(C)[C@H]1CC[C@H](C)C[C@@H]1O,-4.8%
19,O=C(O)CO,0.814%
